# In PubChem BioAssay (NCATS):
# Results filed as inconclusive are left out. For some assays here: Results with a measured potency or affinity are listed apart. The source made the active and inactive calls. Unless noted, how the calls were made is not given here.
# Experiments:
# [1] = qHTS profiling of the MIPE4 collection as inhibitors of Plasmodium falciparum (DD2) proliferation (AID 743345); conditions: P. falciparum Dd2 in erythrocytes, SYBR Green DNA, 72 h; at 28.5 µM (top of the series) unless noted
# Outline: (§1)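 Erythrocytes infected with P. falciparum (0.3% parasitemia, 2.5% hematocrit) incubated with compounds 72 h at 37 C, 5% CO2. Lysis with saponin/Triton buffer containing SYBR Green I, overnight at room temperature in the dark; DNA fluorescence (485/535 nm) normalised to 0.29 uM artemisinin and DMSO.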
# [2] = qHTS profiling of the MIPE4 collection as inhibitors of Plasmodium falciparum (DD2) proliferation (Rep 2) (AID 743346); conditions: P. falciparum Dd2 in erythrocytes, SYBR Green DNA, 72 h; at 28.5 µM (top of the series) unless noted
# Outline: as §1
# [3] = qHTS profiling of the MIPE4 collection as inhibitors of Plasmodium falciparum (HB3) proliferation (AID 743347);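 further: plate controls were DMSO vehicle wells for no effect and artemisinin wells for full effect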; conditions: P. falciparum HB3 in erythrocytes, SYBR Green DNA, 72 h; at 28.5 µM (top of the series) unless noted
# Outline: as §1
# [4] = Ebola virus entry assay, green fluorescence channel
# [5] = Ebola virus entry assay, ratio channel
# [6] = Ebola virus entry assay, green channel fluorescence
# [7] = Ebola virus entry assay, reporter ratio channel; AC50: Channel type: primary unless noted; outcome: Channel type: primary unless noted
# [8] = Ebola virus entry assay, blue channel (ratio component)
# [9] = High-throughput drug toxicity screening in the BPDCN cell line Cal-1 (AID 1224825); conditions: Cal-1 BPDCN cell viability, qHTS; at 45.8 µM (top of the series) unless noted;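 further: cells exposed to compounds for 48 h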
# Outline: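 500 Cal-1 cells/well, RPMI + glutamine + 10% FBS (phenol red-free); cpd added by pin tool; 48 h, 37C, 5% CO2; CTG 15 min RT, lumi read. Normalised: DMSO 100%, bortezomib 9.2 uM 0%.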
# [10] = qHTS assay for measurement of the activity of small molecule inhibitors on Zika virus induced Caspase-3 activity in human iPSC derived neural progenitor cells (hNPCs) (AID 1224857; active means well fitted inhibition curve with a large enough effect; further: % of control where 0% means no effect; nearly all actives have a fitted effect of over 65% in size); conditions: hNPCs ZIKV-induced caspase-3/7, Caspase-Glo luminescence, 6 h; series mostly up to 45.7 µM
# Outline: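 Percent inhibition of virus-induced caspase-3/7 luminescence (Caspase-Glo), scaled between uninfected cells and Zika-infected cells. hNPCs received compound 1 hr before ZIKV at 2 FFU/cell, with 6 hours infection at 37 C.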
# [11] = qHTS assay for measurement of the activity of small molecule inhibitors on Zika virus induced Caspase-3 activity in human astrocytoma cells (AID 1224859; active means well fitted inhibition curve with a large enough effect;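 further: plate controls were ZIKV-infected untreated cells for no effect and uninfected cells for full effect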); conditions: SNB-19 ZIKV-induced caspase-3/7, luminescence, 6 h; series mostly up to 45.7 µM
# Outline: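 Luminescent caspase-3/7 read-out (30 min reagent, room temperature) in human SNB-19 cells infected 6 h with ZIKV (2 FFU/cell) after 1 h compound pre-incubation; Data were normalised to uninfected and infected wells.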
# Wherever efficacy is given: 0% is about no effect.
structure (smiles),measurement,setting,value
CCC1(c2ccc(N)cc2)CCC(=O)NC1=O (stereo unspecified),"parasite growth remaining, % of DMSO control (lower = more inhibition)",[1],103%
same,"parasite growth, % of control (lower = inhibition)",[2],117%
same,"growth, % of control",[3],101%
same,efficacy,[4],-15.9% (inactive)
same,outcome,[5],inactive
same,outcome,[6],inactive
same,outcome,[7],inactive
same,outcome,[8],inactive
same,viability (% of control),[9],111%
same,outcome,[10],inactive
same,outcome,[11],inactive
CN(C)CCOC(=O)COc1ccc(Cl)cc1,efficacy,[4],14.4% (inactive)
same,outcome,[5],inactive
same,outcome,[6],inactive
same,outcome,[7],inactive
same,outcome,[8],inactive
Clc1ccc(C(c2ccc(Cl)cc2)C(Cl)(Cl)Cl)cc1,efficacy,[4],25.5% (inactive)
same,outcome,[5],inactive
same,outcome,[6],inactive
same,outcome,[7],inactive
same,outcome,[8],inactive
same,outcome,[10],inactive
same,outcome,[11],inactive
C/C=C1\[C@H]2C=C(C)C[C@]1(N)c1ccc(=O)[nH]c1C2,efficacy,[4],25.8% (inactive)
same,outcome,[5],inactive
same,outcome,[6],inactive
same,outcome,[7],inactive
same,outcome,[8],inactive
CCN(CC)CCNC(=O)c1ccc(N)cc1,efficacy,[4],-17.1% (inactive)
same,outcome,[5],inactive
same,outcome,[6],inactive
same,outcome,[7],inactive
same,outcome,[8],inactive
CCc1cc2c(s1)-n1c(C)nnc1CN=C2c1ccccc1Cl,efficacy,[4],22% (inactive)
same,outcome,[5],inactive
same,outcome,[6],inactive
same,outcome,[7],inactive
same,outcome,[8],inactive
same,outcome,[10],inactive
same,outcome,[11],inactive
NC(=O)N[C@@H](CCC(=O)O)C(=O)O,efficacy,[4],-11.5% (inactive)
same,outcome,[5],inactive
same,outcome,[6],inactive
same,outcome,[7],inactive
same,outcome,[8],inactive
CC(C)CCOC(=O)c1ccc(N(C)C)cc1,efficacy,[4],-19.6% (inactive)
same,outcome,[5],inactive
same,outcome,[6],inactive
same,outcome,[7],inactive
same,outcome,[8],inactive
CN(C)CCOC(=O)C(c1ccccc1)C1(O)CCCC1 (stereo unspecified),efficacy,[4],15.2% (inactive)
same,outcome,[5],inactive
same,outcome,[6],inactive
same,outcome,[7],inactive
same,outcome,[8],inactive
Cc1ncc(CO)c(CN)c1O,efficacy,[4],-11.8% (inactive)
same,outcome,[5],inactive
same,outcome,[6],inactive
same,outcome,[7],inactive
same,outcome,[8],inactive
Cc1ncc(CO)c(CO)c1O,efficacy,[4],-13.2% (inactive)
same,outcome,[5],inactive
same,outcome,[6],inactive
same,outcome,[7],inactive
same,outcome,[8],inactive
CCn1cc(C(=O)O)c(=O)c2cnc(N3CCCC3)nc21,efficacy,[4],11.6% (inactive)
same,outcome,[5],inactive
same,outcome,[6],inactive
same,outcome,[7],inactive
same,outcome,[8],inactive
NCCNCCNCCNCCN,efficacy,[4],-17.9% (inactive)
same,outcome,[5],inactive
same,outcome,[6],inactive
same,outcome,[7],inactive
same,outcome,[8],inactive
COC(=O)[C@@H](N)CCCN/C(N)=N/[N+](=O)[O-],efficacy,[4],-11.3% (inactive)
same,outcome,[5],inactive
same,outcome,[6],inactive
same,outcome,[7],inactive
same,outcome,[8],inactive
same,outcome,[10],inactive
same,outcome,[11],inactive
COP(=S)(OC)Oc1ccc(S(=O)(=O)N(C)C)cc1,efficacy,[4],-33.6% (inactive)
same,outcome,[5],inactive
same,outcome,[6],inactive
same,outcome,[7],inactive
same,outcome,[8],inactive
same,outcome,[10],inactive
same,outcome,[11],inactive
COc1cccc2c1C(=O)c1c(O)c3c(c(O)c1C2=O)C[C@@](O)(C(=O)CO)CC3OC1CC(N2CCOC(OC)C2)C(O)C(C)O1 (stereo partly specified),efficacy,[4],57.9% (inactive)
same,outcome,[5],inactive
same,AC50,[7],31.6 µM (active)
same,outcome,[8],inactive
CNC(C)(C)Cc1ccccc1,efficacy,[4],-14.9% (inactive)
same,outcome,[5],inactive
same,outcome,[6],inactive
same,outcome,[7],inactive
same,outcome,[8],inactive
same,outcome,[10],inactive
same,outcome,[11],inactive
COc1ccc(C(=O)c2ccccc2O)c(O)c1,efficacy,[4],-11.1% (inactive)
same,outcome,[6],inactive
C[C@H]1[C@@H]2Cc3ccc(O)cc3[C@@]1(C)CCN2C,efficacy,[4],67.4% (inactive)
same,outcome,[5],inactive
same,outcome,[7],inactive
same,outcome,[10],inactive
same,outcome,[11],inactive
COc1ccccc1N1CCN(CCCCNC(=O)c2ccc(-c3ccc(C(C)=O)cc3)cc2)CC1,efficacy,[4],25.2% (inactive)
same,outcome,[5],inactive
same,outcome,[7],inactive
same,outcome,[8],inactive
NNc1ccccc1,efficacy,[4],-13.5% (inactive)
same,outcome,[5],inactive
same,outcome,[6],inactive
same,outcome,[7],inactive
same,outcome,[8],inactive
same,outcome,[10],inactive
same,outcome,[11],inactive
Nc1nc(N)nc(-c2cc(Cl)ccc2Cl)n1,efficacy,[4],-23.5% (inactive)
same,outcome,[6],inactive
same,outcome,[7],inactive
same,outcome,[8],inactive
COc1ccc(C(=O)c2ccccc2)c(O)c1,efficacy,[4],30% (inactive)
same,outcome,[5],inactive
same,outcome,[7],inactive
same,outcome,[8],inactive
CN(C)[C@@H]1C(=O)C(C(N)=O)=C(O)[C@@]2(O)C(=O)C3=C(O)c4c(O)cccc4C[C@H]3C[C@@H]12,efficacy,[4],167% (inactive)
same,AC50,[5],17.8 µM (active)
same,AC50,[7],17.8 µM (active)
same,outcome,[8],inactive
CCCCC/C=C\C/C=C\C/C=C\C/C=C\CCCC(=O)NCC(=O)O,efficacy,[4],-13.8% (inactive)
same,outcome,[5],inactive
same,outcome,[6],inactive
same,outcome,[7],inactive
same,outcome,[8],inactive
same,outcome,[10],inactive
same,outcome,[11],inactive
CC(C)(C)NCC(O)c1cc(Cl)c(N)c(C(F)(F)F)c1 (stereo unspecified),efficacy,[4],12.5% (inactive)
same,outcome,[5],inactive
same,outcome,[6],inactive
same,outcome,[7],inactive
same,outcome,[8],inactive
same,outcome,[10],inactive
same,outcome,[11],inactive
CCN(CC)CCc1c[nH]c2ccccc12,efficacy,[4],21.6% (inactive)
same,outcome,[5],inactive
same,outcome,[6],inactive
same,outcome,[7],inactive
same,outcome,[10],inactive
same,outcome,[11],inactive
CN1C(=O)NC(=O)C(C)(C2=CCCCC2)C1=O (stereo unspecified),efficacy,[4],10.3% (inactive)
same,outcome,[5],inactive
same,outcome,[6],inactive
same,outcome,[7],inactive
same,outcome,[8],inactive
same,outcome,[10],inactive
same,outcome,[11],inactive
C#C[C@]1(O)CC[C@H]2[C@@H]3CCc4cc(OC5CCCC5)ccc4[C@H]3CC[C@@]21C,efficacy,[4],57.3% (inactive)
same,AC50,[5],5.01 µM (active)
same,AC50,[7],5.01 µM (active)
same,outcome,[8],inactive
